B1: Caulobacter ParB omega fusion; a variant is named by its letters at X, in order, B8GW30 (parent)
chain: MESVVVGEPGMSEGRRGLGRGLSALLGEVDAAPAQAPGEQLGGSREAPIEILQRNPDQPRRTFREEDLEDLSNSIREKGVLQPILVRPSPDTAGEYQIVAGERAWRAAQRAGLKTVPIMVRELDDLAVLEIGIIENVQRADLNVLEEALSYKVLMEKFERTQENIAQTIGKSXSHVANXMRLLXLPDEVQSYLVSGELTAXHARAIAAAADPVALAKQIIEGGLSVRETEALARKAPNLSAGKSKGGRPPRVKDTDTQALESDLSSVLGLDVSIDHRGSTGTLTITYATLEQLDDLCNRLTRGI

This is an account of results in a collection of fitness landscapes (doi:10.1016/j.celrep.2020.107928).

The full ranking holds about 81,000 sequences; the median of “one-hybrid fitness for binding NBS DNA” is about -0.1, and the highest 2% start at about 0.36. Many of the other results were omitted from the sample, so the highest values are more common in it than they were. A value given as a limit tells only on which side of the number the result lay.

This assay covers variants of B1. The assay is described as follows: one-hybrid fitness for binding NBS DNA (the Noc-binding site; scaled: cognate 1, non-cognate 0); higher = stronger binding. Particulars: with NBS DNA site. The method in brief:
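Bacterial one-hybrid selection in E. coli USO rpoZ- hisB- pyrF- with a HIS3 reporter carrying the site 19 bp from the promoter, screening Caulobacter ParB libraries with four specificity codons randomised (NNS). Cells grew 48 hours at 37°C on M9-minus-histidine plus 0.1 mM IPTG and 5 mM 3-AT. Plasmids before and after selection were Illumina-sequenced, three replicate libraries pooled, and variants under 10 reads dropped. Fitness is the log change in variant-to-wild-type read ratio, rescaled to cognate 1, non-cognate 0.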
With QMHQ, the “one-hybrid fitness for binding NBS DNA” value was at most 0.2.

Consider QMRT, for which the “one-hybrid fitness for binding NBS DNA” value stood at 0.79.

On to KGMW, for which the “one-hybrid fitness for binding NBS DNA” value was at most 0.2.

As for IVAT, the “one-hybrid fitness for binding NBS DNA” value was at most 0.2.

For the variant PGEM, the “one-hybrid fitness for binding NBS DNA” value was at most 0.2.

Regarding MPVM, the “one-hybrid fitness for binding NBS DNA” value was at most 0.2.

Take GHRC: the “one-hybrid fitness for binding NBS DNA” value was at most 0.2.

As for NPHC, the “one-hybrid fitness for binding NBS DNA” value was at most 0.2.

With QMND, the “one-hybrid fitness for binding NBS DNA” value is at most 0.2.

Consider QCLT, for which the “one-hybrid fitness for binding NBS DNA” value amounted to 0.487.

Turning to QMSF, the “one-hybrid fitness for binding NBS DNA” value is at most 0.2.

Take QMAG: the “one-hybrid fitness for binding NBS DNA” value is at most 0.2.

In the case of QMDT, the “one-hybrid fitness for binding NBS DNA” value worked out at 0.345.

In the case of QMAF, the “one-hybrid fitness for binding NBS DNA” value was at most 0.2.

In the case of QMAT, the “one-hybrid fitness for binding NBS DNA” value stood at 0.505.

Regarding QSLT, the “one-hybrid fitness for binding NBS DNA” value came out at 0.327.

In the case of QMSG, the “one-hybrid fitness for binding NBS DNA” value is at most 0.2.

Regarding QPLT, the “one-hybrid fitness for binding NBS DNA” value is at most 0.2.

Turning to QMNT, the “one-hybrid fitness for binding NBS DNA” value amounted to 0.52.

On to QMST, for which the “one-hybrid fitness for binding NBS DNA” value was found to be 0.457.

As to CHMT, the “one-hybrid fitness for binding NBS DNA” value is at most 0.2.

As for EHDV, the “one-hybrid fitness for binding NBS DNA” value was at most 0.2.

Turning to SSEQ, the “one-hybrid fitness for binding NBS DNA” value is at most 0.2.

On to GTKR, for which the “one-hybrid fitness for binding NBS DNA” value worked out at 0.255.

Take RILE: the “one-hybrid fitness for binding NBS DNA” value is at most 0.2.

For RWLC, the “one-hybrid fitness for binding NBS DNA” value was at most 0.2.

For ADHS, the “one-hybrid fitness for binding NBS DNA” value is at most 0.2.

Consider SITC, for which the “one-hybrid fitness for binding NBS DNA” value was at most 0.2.

For the variant TCAG, the “one-hybrid fitness for binding NBS DNA” value is at most 0.2.

Regarding QMGL, the “one-hybrid fitness for binding NBS DNA” value is at most 0.2.

For QMLP, the “one-hybrid fitness for binding NBS DNA” value is at most 0.2.

For QMLT, the “one-hybrid fitness for binding NBS DNA” value amounted to 0.395.

As for QMLN, the “one-hybrid fitness for binding NBS DNA” value was at most 0.2.

In the case of QMQT, the “one-hybrid fitness for binding NBS DNA” value is 0.392.

QMGM: the “one-hybrid fitness for binding NBS DNA” value is at most 0.2.

Take QMGT: the “one-hybrid fitness for binding NBS DNA” value came out at 0.447.

Take QMIT: the “one-hybrid fitness for binding NBS DNA” value was determined as 0.402.

Consider QMIN, for which the “one-hybrid fitness for binding NBS DNA” value is at most 0.2.

In the case of QMPT, the “one-hybrid fitness for binding NBS DNA” value was determined as 0.312.

Consider QMQY, for which the “one-hybrid fitness for binding NBS DNA” value was 0.223.

Take QMQF: the “one-hybrid fitness for binding NBS DNA” value is at most 0.2.

On to HGKF, for which the “one-hybrid fitness for binding NBS DNA” value is at most 0.2.

With ARGT, the “one-hybrid fitness for binding NBS DNA” value was at most 0.2.

Turning to PESN, the “one-hybrid fitness for binding NBS DNA” value was at most 0.2.

Consider MRTC, for which the “one-hybrid fitness for binding NBS DNA” value is at most 0.2.

For LKVF, the “one-hybrid fitness for binding NBS DNA” value was at most 0.2.

For the variant YDRK, the “one-hybrid fitness for binding NBS DNA” value was at most 0.2.

With EANW, the “one-hybrid fitness for binding NBS DNA” value was at most 0.2.

Turning to QCSS, the “one-hybrid fitness for binding NBS DNA” value came to 0.449.

As for QMSH, the “one-hybrid fitness for binding NBS DNA” value was at most 0.2.

As to QTSN, the “one-hybrid fitness for binding NBS DNA” value was 0.221.

In the case of QTSP, the “one-hybrid fitness for binding NBS DNA” value was at most 0.2.

As for QMSP, the “one-hybrid fitness for binding NBS DNA” value was at most 0.2.

As to QSSS, the “one-hybrid fitness for binding NBS DNA” value came to 0.353.

As to QHSS, the “one-hybrid fitness for binding NBS DNA” value was determined as 0.37.

Consider QTSS, for which the “one-hybrid fitness for binding NBS DNA” value was 0.522.

Turning to QMSS, the “one-hybrid fitness for binding NBS DNA” value stood at 0.376.

Regarding QHSP, the “one-hybrid fitness for binding NBS DNA” value is at most 0.2.

Consider QPSS, for which the “one-hybrid fitness for binding NBS DNA” value was at most 0.2.

Turning to QHSH, the “one-hybrid fitness for binding NBS DNA” value is at most 0.2.

As to NGMI, the “one-hybrid fitness for binding NBS DNA” value was at most 0.2.

PSRF: the “one-hybrid fitness for binding NBS DNA” value is at most 0.2.

GSQF: the “one-hybrid fitness for binding NBS DNA” value was at most 0.2.

Consider RLMM, for which the “one-hybrid fitness for binding NBS DNA” value was at most 0.2.

Turning to HSIS, the “one-hybrid fitness for binding NBS DNA” value was at most 0.2.

On to RMQR, for which the “one-hybrid fitness for binding NBS DNA” value was found to be 0.411.

In the case of RMQG, the “one-hybrid fitness for binding NBS DNA” value is at most 0.2.

Take RMWR: the “one-hybrid fitness for binding NBS DNA” value amounted to 0.289.

For RMSR, the “one-hybrid fitness for binding NBS DNA” value came out at 0.468.

As for RMPR, the “one-hybrid fitness for binding NBS DNA” value was at most 0.2.

As to RMRP, the “one-hybrid fitness for binding NBS DNA” value is at most 0.2.

For the variant RMRR, the “one-hybrid fitness for binding NBS DNA” value was 0.736.

In the case of RMYR, the “one-hybrid fitness for binding NBS DNA” value is 0.424.

For the variant RMQF, the “one-hybrid fitness for binding NBS DNA” value is at most 0.2.

For the variant RMSN, the “one-hybrid fitness for binding NBS DNA” value was at most 0.2.

As for RMSP, the “one-hybrid fitness for binding NBS DNA” value is at most 0.2.

As for RMIR, the “one-hybrid fitness for binding NBS DNA” value came to 0.253.

With RYMW, the “one-hybrid fitness for binding NBS DNA” value was at most 0.2.

MSPG: the “one-hybrid fitness for binding NBS DNA” value was at most 0.2.

Regarding AAPF, the “one-hybrid fitness for binding NBS DNA” value was at most 0.2.

In the case of KVSV, the “one-hybrid fitness for binding NBS DNA” value was at most 0.2.

On to SDKS, for which the “one-hybrid fitness for binding NBS DNA” value was at most 0.2.

As for WSYG, the “one-hybrid fitness for binding NBS DNA” value was at most 0.2.

SPGT: the “one-hybrid fitness for binding NBS DNA” value was at most 0.2.

As for PNYD, the “one-hybrid fitness for binding NBS DNA” value is at most 0.2.

As for KQNC, the “one-hybrid fitness for binding NBS DNA” value is at most 0.2.

Regarding VKNL, the “one-hybrid fitness for binding NBS DNA” value is at most 0.2.

As to FTGV, the “one-hybrid fitness for binding NBS DNA” value was at most 0.2.

With QSPF, the “one-hybrid fitness for binding NBS DNA” value is at most 0.2.

Take TTVG: the “one-hybrid fitness for binding NBS DNA” value was at most 0.2.

As to GWPD, the “one-hybrid fitness for binding NBS DNA” value was at most 0.2.

For the variant RMHF, the “one-hybrid fitness for binding NBS DNA” value is at most 0.2.

Take RMFR: the “one-hybrid fitness for binding NBS DNA” value was found to be 0.348.

RMAD: the “one-hybrid fitness for binding NBS DNA” value is at most 0.2.

For RMLN, the “one-hybrid fitness for binding NBS DNA” value is at most 0.2.

RMHM: the “one-hybrid fitness for binding NBS DNA” value was at most 0.2.

On to RMGH, for which the “one-hybrid fitness for binding NBS DNA” value was at most 0.2.

With RMGN, the “one-hybrid fitness for binding NBS DNA” value is at most 0.2.

As for RMLS, the “one-hybrid fitness for binding NBS DNA” value was 0.309.

With RMAR, the “one-hybrid fitness for binding NBS DNA” value worked out at 0.46.

Take RMLR: the “one-hybrid fitness for binding NBS DNA” value is 0.431.

With RMHR, the “one-hybrid fitness for binding NBS DNA” value is 0.503.

Regarding RMGR, the “one-hybrid fitness for binding NBS DNA” value was found to be 0.479.
